# Test results reported in the OligoGym collection.
# Target: RNF167
# Experiment: pooled miR-30 sensor sort-seq; sequence = guide strand
# Details: shRNA
# Also: reference of the scale not given here.
row,Sequence,sensor-assay potency score (higher = more potent)
1,TACTCGGAGCTTCTCTCCCCAA,-1.19
2,TTCCTCTTGGTCTTCGTCCCCA,-0.474
3,AAGACTGACCCATTGACCGGGG,-0.25
4,TACAACGAGCTATCATTACTGC,-0.205
5,ATGTGTAGGAATCTGTTTCAGT,-0.804
6,TTGGTAAGTCGATTCCGCTGGA,0.395
7,TTCCTCACTATTCCACACCATG,-1.35
8,TCACATTGTGTACTACAGCGGC,-0.461
9,TTGTGTACTACAGCGGCACCAT,-0.0886
10,TTTGGTAAGTCGATTCCGCTGG,0.435
11,TTCCGGGTCTGAGTGAGCCAGG,-1.12

# Target: RNF170
# Experiment: as above
# Details: shRNA
row,Sequence,sensor-assay potency score (higher = more potent)
1,TATAACTGAATCATCATCCAGT,0.606
2,TATATTATCATATAGGTACCTG,-0.52
3,TAATTAATCTAAGTAATTCTGG,-0.536
4,TAGATCCATAATTCTCTCCATA,-0.793
5,TTATCATATAGGTACCTGCTGA,-0.705
6,ATGCAATCTCAGAACATCCTGA,-0.378
7,TTAATCTAAGTAATTCTGGGGA,0.33
8,ATTCTCTCCATAATAGATCTGG,-0.226
9,TAATATTAGAACTTCAAACATG,-0.991
10,TAAGATAGAAAAAAGCTCCCAT,0.565
11,TACATTAGCTCAGATATCCTAG,0.22
12,TTCCAGACAACATAGAATCAAG,-0.928

# Target: RNF19A
# Experiment: as above
# Details: shRNA
row,Sequence,sensor-assay potency score (higher = more potent)
1,TTTTGTAATACTTATAACCTAA,-0.606
2,TCTGCTTGTACTTCCAACCTGT,0.605
3,TATATTTAGAGATAAAACCTAT,-0.374
4,TTATATAAGCAGCACATCGTGG,-0.73
5,ATTTCTTTCATACACAACCAAC,-1.69
6,TACATCTGCTTGTACTTCCAAC,-0.763
7,TACAGTGGTAGCAAAACTCTGT,0.121
8,TTTGTGCTTTGAAACATCCTTG,0.0546
9,TAACATAATAGGAACACCGATA,-0.784
10,TTGTCGAGCAGCATCACAGGTC,0.0826
11,TTTGTTGTTCTAACAACTGTGC,-0.162
12,TTGGGTTGTGTCTTGCTTCTGC,0.712

# Target: RNF219
# Experiment: as above
# Details: shRNA
row,Sequence,sensor-assay potency score (higher = more potent)
1,TTGATCTGTGACTCCAAGCTGA,0.034
2,TTGATATAGGTCTTTGTTCTTA,-0.397
3,TCTGTTATCAACTTCAGCCTTC,0.456
4,TAGCTTATCCACATCATCTTTC,-0.402
5,ATACTTATCACTTCGTTCCAGG,-0.456
